Results: PubChem BioAssay AID1159580 (chemical genetic matrix, 2015)
Where “and” joins values, the source holds several entries; their conditions need not be identical. Equal values may be shown once. Out of some 5,500 compounds screened, about 2,000 (36%) were called active. Roughly 18% stayed inconclusive and do not appear here. Rule as the data show it: active = normalized growth mostly below about 0.91 (no sharp cut-off); inconclusive = no clear call, values can overlap the other calls; inactive = mostly above about 0.92. The list shows a part of the results.

Experiment: chemical genetic growth profiling, strain panel (AID 1159580);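 also: tested at 20 µM; growth read once vehicle control cultures reached saturation at 30 °C; 1 = growth at the plate median or of vehicle wells; lower values mean less growth of the strain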
Settings: S. cerevisiae deletion strains, growth OD

Measured: normalized growth

CO[C@@]1(NC(=O)CSCC#N)C(=O)N2C(C(=O)O)=C(CSc3nnnn3C)CSC21 (stereo partly specified)
inactive: locus YAL013W, strain DEP1, hits give low values 1.01 | locus YAL021C, strain ccr4, hits give low values 0.941 | locus YAL026C, strain drs2, hits give low values 0.985 | locus YAL030W, strain snc1, hits give low values 0.988 | locus YBL061C, strain skt5, hits give low values 0.985 | locus YBR009C, strain hhf1, hits give low values 0.988 | locus YBR021W, strain FUR4, hits give low values 1 | locus YBR023C, strain chs3, hits give low values 0.994 | locus YBR171W, strain sec66, hits give low values 0.997 | locus YBR229C, strain ROT2, hits give low values 1.01 | locus YBR231C, strain swc5, hits give low values 0.981 | locus YBR279W, strain paf1, hits give low values 0.981 | locus YCL011C, strain gbp2, hits give low values 0.993 | locus YCL016C, strain dcc1, hits give low values 0.975 | locus YCL029C, strain bik1, hits give low values 1.03 | locus YCL069W, strain vba3, hits give low values 0.986 | locus YCR088W, strain abp1, hits give low values 0.996 | locus YDL005C, strain med2, hits give low values 0.909 | locus YDL035C, strain GPR1, hits give low values 1.02 | locus YDL040C, strain nat1, hits give low values 0.988 | locus YDL074C, strain BRE1, hits give low values 1.03 | locus YDL101C, strain DUN1, hits give low values 1.01 | locus YDL134C, strain PPH21, hits give low values 1.01 | locus YDL185W, strain tfp1, hits give low values 1.03 | locus YDL192W, strain arf1, hits give low values 1.04 | locus YDR001C, strain nth1, hits give low values 1 | locus YDR069C, strain doa4, hits give low values 0.973 | locus YDR101C, strain arx1, hits give low values 1.03 | locus YDR137W, strain rgp1, hits give low values 0.948 | locus YDR150W, strain NUM1, hits give low values 1.01 | locus YDR159W, strain sac3, hits give low values 0.927 | locus YDR162C, strain NBP2, hits give low values 1.04 | locus YDR195W, strain ref2 1 | locus YDR297W, strain sur2, hits give low values 1 | locus YDR318W, strain mcm21, hits give low values 1.03 | locus YDR334W, strain swr1, hits give low values 1 | locus YDR335W, strain msn5, hits give low values 0.99 | locus YDR388W, hits give low values 1.02 | locus YDR392W, strain spt3, hits give low values 0.878 | locus YDR502C, strain sam2, hits give low values 1.03 | locus YEL003W, strain gim4, hits give low values 1 | locus YEL037C, strain rad23, hits give low values 1 | locus YEL061C, strain CIN8 (second series), hits give low values 1.01 | locus YEL061C, strain CIN8, hits give low values 1.01 | locus YER015W, strain faa2, hits give low values 0.982 | locus YER016W, strain bim1, hits give low values 0.968 | locus YER110C, hits give low values 1.04 | locus YER111C, strain swi4, hits give low values 0.982 | locus YER155C, strain BEM2 (second series), hits give low values 0.968 | locus YER155C, strain BEM2, hits give low values 1.01 | locus YER167W, strain BCK2, hits give low values 1.02 | locus YFR010W, strain ubp6, hits give low values 1 | locus YGL078C, strain dbp3, hits give low values 1.03 | locus YGL086W, strain mad1, hits give low values 1.02 | locus YGL167C, strain pmr1, hits give low values 0.984 | locus YGL173C, strain kem1, hits give low values 0.97 | locus YGL227W, strain vid30, hits give low values 1.01 | locus YGL240W, strain doc1, hits give low values 0.959 | locus YGL248W, strain PDE1, hits give low values 1.01 | locus YGL253W, strain hxk2, hits give low values 0.998 | locus YGR078C, strain PAC10, hits give low values 1.01 | locus YGR135W, strain pre9, hits give low values 1.01 | locus YGR229C, strain SMI1, hits give low values 1.02 | locus YGR252W, strain gcn5, hits give low values 1.07 | locus YHR013C, strain ard1, hits give low values 0.964 | locus YHR027C, strain rpn1, hits give low values 0.98 | locus YHR030C, strain SLT2, hits give low values 1.01 and 0.983 | locus YHR079C, strain IRE1 (second series), hits give low values 1.02 | locus YHR079C, strain IRE1, hits give low values 0.986 | locus YHR094C, strain hxt1, hits give low values 1.03 | locus YHR129C, strain ARP1, hits give low values 1.01 | locus YHR142W, strain chs7, hits give low values 1.01 | locus YHR200W, strain rpn10, hits give low values 1.04 | locus YIL066C, strain RNR3, hits give low values 1.03 | locus YIL073C, strain SPO22, hits give low values 1.13 | locus YIL125W, strain kgd1, hits give low values 1.03 | locus YIR030C, strain dcg1, hits give low values 1.03 | locus YJL092W, strain hpr5, hits give low values 1 | locus YJL095W, strain BCK1 (second series), hits give low values 0.979 | locus YJL095W, strain BCK1, hits give low values 1.01 and 0.98 | locus YJL115W, strain asf1, hits give low values 0.984 | locus YJL129C, strain trk1, hits give low values 0.99 | locus YJL134W, strain LCB3, hits give low values 1 | locus YJL154C, strain vps35, hits give low values 1 | locus YJL164C, strain tpk1, hits give low values 0.973 | locus YJL166W, strain qcr8, hits give low values 0.978 | locus YJL168C, strain set2, hits give low values 1.04 | locus YJL187C, strain SWE1 (second series), hits give low values 1.01 | locus YJL187C, strain SWE1, hits give low values 0.985 | locus YJR043C, strain POL32, hits give low values 1.01 | locus YJR066W, strain TOR1, hits give low values 0.942
